Rows were chosen to be rich in hits. Some 3.3% of all compounds tested hit in one or more screens of this group.
Tb PYK inh: inhibitors of Trypanosoma brucei pyruvate kinase. TbPYK enzyme, Kinase-Glo Plus ATP luminescence, 45 min. Potency, µM (series often up to 76.8 µM), for the others: at the highest dose activity, negative = inhibition, usual class: inhibitors. AID 624173. Q57TT1. 0.12% of 410,000 active; also: nearly all actives have a fitted effect of over 50% in size
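Luminescence from Kinase-Glo Plus, added after a 45-minute room-temperature reaction, served as the end-point read-out. The enzyme and substrate were preincubated with compound before ADP (130 uM final) initiated turnover. Concentration-effect curves came from normalized qHTS data.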
LmPK inhibitor: blocks Leishmania mexicana pyruvate kinase activity | Q27686 | purified LmPK, Kinase-Glo ATP luminescence, 1 h | Potency, µM (series often up to 57.5 µM), without a hit: at the highest dose activity change, negative = inhibition, actives largely listed as inhibitors | 0.37% of 290,000 active
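Screened at intermediate enzyme activity to detect both inhibitors and activators: LmPK at 0.1 nM, with a 0.5 nM enzyme column as activation reference. PEP 0.5 mM, ADP 0.1 mM; ATP detected by luminescence after 1 h.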
Sm TGR inh: blocks Schistosoma mansoni thioredoxin glutathione reductase. Q962Y6. purified TGR, DTNB reduction, TNB absorbance 405 nm. Potency, µM (series often up to 114 µM), without a hit: at the top dose activity change, negative = inhibition, actives largely listed as inhibitors. 3% of 360,000 active; also: nearly all actives have a fitted effect of over 60% in size
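First, TGR (20 nM dispensed) and NADPH were mixed with compound. Second, a 15 min room-temperature incubation followed. Third, further NADPH and then DTNB were added to start the reaction. Finally, TNB absorbance was monitored kinetically.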
FBPA Giardia inh: Giardia lamblia aldolase inhibition. Potency, µM (doses to about 59.6 µM), for inactives: top-dose activity, negative = inhibition, hits mostly inhibitors. 0.71% of 290,000 active. A8B2U2. purified Giardia FBPA; also: nearly all actives have a fitted effect of over 55% in size
Target sequence (A8B2U2 whole entry, looked up): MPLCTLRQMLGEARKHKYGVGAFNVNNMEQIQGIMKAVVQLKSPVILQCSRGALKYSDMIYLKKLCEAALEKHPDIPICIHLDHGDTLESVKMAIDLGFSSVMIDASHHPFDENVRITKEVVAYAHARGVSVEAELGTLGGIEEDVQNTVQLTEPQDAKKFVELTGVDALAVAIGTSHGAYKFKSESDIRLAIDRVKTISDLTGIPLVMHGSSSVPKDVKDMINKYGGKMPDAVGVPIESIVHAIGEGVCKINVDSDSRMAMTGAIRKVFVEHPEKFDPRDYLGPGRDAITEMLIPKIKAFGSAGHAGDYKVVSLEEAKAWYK
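Giardia FBPA (40 nM reagent) was preincubated 10 min at RT with compound (up to 57.5 uM final), then substrate plus GAPDH/TPI/NAD/arsenate coupling system with diaphorase/resazurin was added; resorufin fluorescence (525/598 nm) was read after 20 min.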
RE007 growth inh: less growth of the S. pombe RE007 Vpr strain; 0.21% of 360,000 active; S. pombe RE007 Vpr strain, BacTiter-Glo ATP luminescence, 24 h; Potency, µM (highest dose often 92.2 µM), for the others: at the top dose activity change, negative = less growth, most hits filed as inhibitors; active = well fitted falling curve with a large enough effect; inconclusive = small, poorly fitted or top-dose-only effect; inactive = no such curve, though single readings can be large or run the other way; also: nearly all actives have a fitted effect of over 50% in size
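Fission yeast strain RE007, carrying one chromosomally integrated HIV-1 vpr copy, was seeded at OD 0.01 in PMG+AL medium with 23 nL pinned compound. After 24 h at 30 °C and 99% humidity, viability was read by BacTiter-Glo luminescence.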
Starred values were filed as active, the others as inactive; ? = inconclusive; nt = not tested or not shown; ! = not confirmed by another sample; [ ] = dose if it differs, or a comment. Unless noted, calls follow the shape of the dose curve; as a rule, active = well fitted curve in the direction sought with a large enough effect; inconclusive = small, poorly fitted or top-dose-only effect, or another doubt; inactive = no such curve, though single readings can be large; an effect the other way counts as inactive or inconclusive. % is scaled to controls: 0 for no effect and ±100 for the full control effect; potency is read from the fitted curve at half-maximal effect.

SMILES	Tb PYK inh	LmPK inhibitor	Sm TGR inh	FBPA Giardia inh	RE007 growth inh
Cc1[nH]c(/C=C2/C(=O)Nc3ccc(S(=O)(=O)Cc4c(Cl)cccc4Cl)cc32)c(C)c1C(=O)N1CCCC1CN1CCCC1 (stereo unspecified)	nt	nt	nt	0.2%	nt
Cc1ccc(-n2c(=S)[nH]c3nc4c(cc3c2=O)COC(C)(C)C4)cc1	-0.2%	-0.1%	8.6%	-5.7%	5.4%
CC(C)c1ccc(NC(=O)CCCC(=O)NCCc2ccccc2)cc1	-3.7%	-15.4%	-3.4%	-1.6%	-8.7%
COCC(C)OC(=O)/C(C#N)=C\c1coc2ccc(C)cc2c1=O (stereo unspecified)	?	-0.9%	17.8µM*	3.1%	-3.9%
CN(Cc1c(C(=O)N/N=C/c2ccccc2O)nnn1-c1nonc1N)C1CCCCC1	-15.2%	nt	nt	nt	-25.3%
O=C(CCNC(=O)C1CCN(S(=O)(=O)c2ccc(F)cc2)CC1)NCc1ccccc1	1.6%	4.3%	-1.1%	nt	6.1%
COc1ccccc1N1CCN(Cc2ccc(OC)c(OC)c2OC)CC1	nt	7.8%	5.2%	-28.2%	10.9%[3.69 µM]
COc1ccc(CN(C(=O)/C=C/c2ccco2)C2CCS(=O)(=O)C2)cc1 (stereo unspecified)	-5.9%	4.1%	2µM*	0.2%	2.3%
O=C(N=Nc1c(O)[nH]c2ccccc12)c1ccco1	7.8%	25.1µM*	3.7%	-21.4%	-25.8%
O=C(CN1C(=O)c2ccccc2C1=O)NCc1ccccn1	-4.0%	0.5%	0.0%	2.8%	12.3%
C=CCC1(CC=C)CCCN1C(=O)CC1C(=O)NCCN1Cc1cc(OC)cc(OC)c1 (stereo unspecified)	1.1%	1.7%	28.2µM*	-21.8%	-8.0%
CN(C)c1nc(N)nc(N(c2ccccc2)c2ccccc2)n1	2.1%	-4.9%	4.6%	-3.6%	5.4%
CC1(C)Cc2nc3oc4c(=S)nc[nH]c4c3cc2CO1	?	8.7%	-1.9%	11.2µM*	-14.3%
CCOc1nc(-c2ccccc2O)nc2ccccc12	-2.8%	-5.8%	11.5%	7.1%	-19.9%
NC(=O)Nn1c(CCC(=O)O)ccc1-c1ccc(Br)cc1	-2.4%	-2.5%	14.1µM*	4.2%	-3.6%
c1ccc(-c2nnc(CN3CCCCC3)o2)cc1	-3.9%	-7.0%	17.2%	-22.0%	nt
O=C(CSc1nnnn1-c1ccccc1)Nc1ccc(N2CCOCC2)c(Cl)c1	-2.6%	0.5%	-3.0%	-4.8%	-0.5%
O=C(COC(=O)c1cccs1)c1ccc2ccccc2c1	2.6%	-3.3%	1.2%	-3.7%	?
COc1ccccc1NC(=O)CSc1nnnn1-c1ccc2c(c1)OCO2	2.6%	6.0%	6.5%	3.3%	-12.3%
CN(C)C=Nc1nc2ccccc2nc1N1CCCC1	-9.6%	-0.6%	39.8µM*	-5.8%	?
CN(C)c1ccc(N=Nc2ccc(C(=O)O)cc2)cc1	-29.9%	0.0%	39.8µM*	?	6.9%
O=C1C2CC=C(Cl)CC2C(=O)N1CCCCCCN1C(=O)C2CC=C(Cl)CC2C1=O (stereo unspecified)	0.4%	3.0%	22.4µM*	?	6.9%
Cc1ccc(OCc2cc(C(=O)N(C)Cc3cnn(C)c3)no2)cc1C	3.7%	nt	nt	nt	4.4%
Cc1cc(N=Nc2ccccc2C(=O)O)c(C)c(C)c1O	4.0%	-13.9%	33.3%	-13.4%	-7.8%
CC(=O)N1CCc2cc(C(=O)CN3CCN(c4ccccn4)CC3)ccc21	-0.2%	5.8%	35.5µM*	-19.7%	-14.5%
SMILES	Tb PYK inh	LmPK inhibitor	Sm TGR inh	FBPA Giardia inh	RE007 growth inh
CN1C(=O)/C(=C/c2cccc([N+](=O)[O-])c2)C(=O)N1c1ccccc1	?	5.2%	25.1µM*	-10.3%	-12.1%
COc1cc(OC)cc(-c2n[nH]c(=S)n2-c2ccc3c(c2)OCO3)c1	?	5.01µM*	-1.2%	13.0%	-0.5%
COc1ccc(OC)c(NC(=O)c2c(NCc3ccc(N(C)C)cc3)sc3c2CCCC3)c1	-15.8%	nt	22.4µM*	nt	nt
Cc1ccc(N/N=C/c2ccc(N3CCOCC3)cc2)cc1C	-3.0%	3.1%	25.1µM*	-6.4%	21.9%
O=c1c2ccccc2c(=O)n(-c2ccccc2)n1CCCCBr	-2.9%	nt	nt	nt	8.1%
CCCN1CCC(NC(=O)CC2C(=O)NCCN2Cc2ccccc2C)CC1 (stereo unspecified)	-7.9%	-8.7%	-14.1%	-15.4%	2.6%
COc1ccc(C(=O)C(CN2CCCC2)c2ccccc2)cc1 (stereo unspecified)	2.7%	3.5%	-5.2%	-3.9%	?
CCCCCCCCCCCCCCCC(O)C[N+](C)(C)CCO (stereo unspecified)	-13.7%	nt	nt	nt	35.5µM*
CC(=S)c1c(C)cc2cc(C)ccn12	-0.3%	0.5%	17.8µM*	-17.4%	3.2%
O=C1N=C(N2CCN(c3ccccc3)CC2)S/C1=C\c1ccco1	-3.6%	-6.9%	22.4µM*	?	8.3%
Cc1c(O)ccc2c(-c3ccccc3)cc(=O)oc12	1.3%	4.9%	-0.6%	6.6%	1.1%
CN(C(=O)CSc1nnc(-c2ccccc2F)o1)c1ccccc1	-6.0%	nt	7.9%	nt	-17.8%
Cc1cccc(C(=O)Nc2nnc(S(=O)(=O)N(C)Cc3ccco3)s2)c1	-13.3%	1.1%	7.94µM*!	nt	-11.9%
O=C(COC(=O)CNC(=O)C1CCCCC1)Nc1ccccc1	0.9%	nt	nt	nt	-4.5%
Cc1ccc(CNS(=O)(=O)c2c(C(=O)N3CCCCC3)c(C)n(C)c2C)o1	2.7%	5.6%	35.5µM*	-9.4%	4.0%
CCOC(=O)c1c(-c2ccc(C)o2)csc1NC(=O)COC(=O)c1cccs1	-36.2%	1.0%	14.1µM*	0.0%	-3.0%
O=C(O)c1ccccc1/C=N/NC(=O)c1cc(-c2ccco2)nc2ccccc12	-5.7%	26.5%	3.16µM*	?	-7.7%
COc1ccc(-c2cc3ccc(OC(C)C(=O)O)cc3oc2=O)cc1 (stereo unspecified)	-2.2%	-1.1%	0.0%	11.7%	11.4%
CN(C)c1cc(-c2ccc(Cl)c(Cl)c2)oc(=O)c1Cl	2.0%	1.7%	39.8µM*	0.1%	6.7%
COc1cc(/C=N/Nc2cccc(C)c2)ccc1OC(=O)c1cccs1	-12.2%	5.5%	-28.8%	-4.2%	137.9%
CCOc1ccc(NC(=S)NCc2ccco2)cc1	3.0%	0.4%	-22.6%	-0.2%	-12.8%
Cc1ccnc(NS(=O)(=O)c2cnc(Cl)c(Br)c2)c1	-4.3%	-1.8%	-18.7%	-0.8%	4.3%
COc1ccc(-c2ccc(CCC(=O)O)n2NC(N)=O)cc1	-7.1%	4.9%	44.7µM*	1.4%	2.8%
CCn1c(-c2cccc(Cl)c2)n[nH]c1=S	?	-21.5%	-3.1%	0.7%	19.5%
CCOC(=O)c1c(-c2ccc(C)o2)csc1NC(=O)CN1CCOCC1	-1.2%	1.0%	22.4µM*	-2.6%	-23.6%
CN(C)CC(=O)Nc1cc(C(F)(F)F)ccc1Cl	4.6%	-2.9%	-1.2%	-0.2%	1.6%
CC(=O)OCCCNc1cc(Sc2ccc(Cl)cc2)c2nonc2c1[N+](=O)[O-]	-4.6%	-0.6%	3.16µM*	?	-7.1%
